Source: PubChem BioAssay
Hits are enriched below; roughly 3% of the tested compounds scored in any of these assays.
TSG101-PTAP inh: qHTS Assay for Iinhibitors of HIV-1 Budding by Blocking the Interaction of PTAP/TSG101; Tumor susceptibility gene 101 protein (Homo sapiens), Q99816; Fluorescence polarization, FITC-PTAP peptide / Tsg101 binding; Potency, µM (highest dose often 115 µM), for the others: top-dose activity change, negative = inhibition, usual class: inhibitors; 340,000 tested, under 10 active; active means well fitted inhibition curve with a large enough effect in the main read-out, with a control signal flat, not every such curve was filed as active; inconclusive means small, poorly fitted or top-dose-only effect, or effect the other way, or a change in a side signal; inactive means no such curve, though single readings can be large or run the other way; further: % of control where 0% means no effect
Target sequence (Q99816 whole entry, looked up): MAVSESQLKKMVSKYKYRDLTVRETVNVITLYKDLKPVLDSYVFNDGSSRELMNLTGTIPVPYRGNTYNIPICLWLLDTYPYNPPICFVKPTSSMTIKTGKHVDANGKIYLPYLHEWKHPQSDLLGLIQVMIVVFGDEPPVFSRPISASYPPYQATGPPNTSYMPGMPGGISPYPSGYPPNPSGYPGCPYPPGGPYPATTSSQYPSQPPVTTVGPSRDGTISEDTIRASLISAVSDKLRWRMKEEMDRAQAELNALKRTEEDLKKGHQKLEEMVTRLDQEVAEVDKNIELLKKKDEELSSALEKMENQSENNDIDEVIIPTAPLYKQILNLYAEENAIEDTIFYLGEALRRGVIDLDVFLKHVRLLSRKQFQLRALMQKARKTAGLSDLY
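FP read-out: FITC-PTAP peptide, 50 nM final, binding Tsg101 binding domain, 10 uM final; 20 min, r.t.; 10 mM HEPES pH 7.5, 0.15 M NaCl, 0.01% Tween 20, 3 mM EDTA, 0.1 mM TCEP.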
PLK1 PBD block: qHTS for Inhibitors of PLK1-PDB (polo-like kinase 1 - polo-box domain): Primary Screen | actives 2.8% (n = 360,000) | Serine/threonine-protein kinase PLK1 (Homo sapiens), P53350 | Potency, µM, inactives show max response, negative = inhibition, most hits filed as inhibitors | Plk1 PBD binding of FITC phosphopeptide, fluorescence polarization; further: series mostly up to about 57 µM; on the % scale 0 is the no-effect control and ±100 the full control effect; nearly all actives have a fitted effect of over 65% in size
VDR inhibitor: Inhibitors of the vitamin D receptor (VDR): qHTS; Vitamin D3 receptor (Homo sapiens), P11473; VDR-SRC2-3 peptide fluorescence polarization, 2 h; Potency, µM, for inactives: max response, negative = inhibition, most hits filed as inhibitors; actives 0.93% (n = 400,000); further: on the % scale 0 is the no-effect control and ±100 the full control effect
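VDR–SRC2-3 interaction, FP format. Cmpds 23 nl via pintool, brief spin, 2 h ambient incubation.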
GCN5L2 inh: qHTS Assay for Inhibitors of GCN5L2 | GCN5L2 HAT assay, ThioGlo1 CoA-SH fluorescence | Histone acetyltransferase KAT2A (Homo sapiens), Q92830 | actives 0.21% (n = 390,000) | Potency, µM (series often up to 58.9 µM), for the others: top-dose activity change, negative = inhibition, actives largely listed as inhibitors; further: on the % scale 0 is the no-effect control and ±100 the full control effect
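Preincubate 20nM GCN5L2 with compound 15 min, RT → add 50uM ThioGlo1 + 75uM H3(1-25) + 70uM acetyl-CoA → read fluorescence 0 and 20 min. Primary qHTS; fluorescent artifacts likely.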
USP1 inh: Inhibitors of USP1/UAF1: Primary Screen | AID 743255, 2014 | Ubiquitin carboxyl-terminal hydrolase 1 (Homo sapiens), O94782 | recombinant USP1/UAF1, Ub-Rhodamine cleavage fluorescence | actives 0.23% (n = 390,000) | Potency, µM (titrated, usually from 57.1 µM), without a hit: at the top dose activity change, negative = inhibition, actives largely listed as inhibitors; further: on the % scale 0 is the no-effect control and ±100 the full control effect; nearly all actives have a fitted effect of over 60% in size
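High-throughput fluorogenic screen: 1nM USP1/UAF1 complex, Ub-Rho substrate 150nM final, 50mM HEPES pH 7.8 with 0.5mM EDTA, 0.1 mg/ml BSA, 1mM TCEP and 0.01% Tween-20.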
Numbers without * were called inactive; ? = inconclusive; . = not tested or not shown. Unless noted, the call rests on the fitted dose curve; in most records, active means well fitted curve in the direction sought with a large enough effect; inconclusive means small, poorly fitted or top-dose-only effect, or another doubt; inactive means no such curve, though single readings can be large; an effect the other way counts as inactive or inconclusive. Potency means the concentration at half of the fitted maximal effect.

SMILES	TSG101-PTAP inh	PLK1 PBD block	VDR inhibitor	GCN5L2 inh	USP1 inh
Cc1cc(NC(=O)CSc2nnc(C3COc4ccccc4O3)n2N)no1 (stereo unspecified)	-3%	7.5µM*	?	-11%	-19%
COc1ccccc1C(=O)Nc1cccc(NC(=O)c2ccccc2C)c1	-2%	21µM*	-14%	0%	-14%
Nc1c(S(=O)(=O)O)cc(Nc2cccc3ccccc23)c2c1C(=O)c1ccccc1C2=O	.	.	35µM*	13µM*	.
CCOC(=O)c1c(N)sc(C(=O)OC)c1C	-4%	30µM*	-27%	0%	-4%
COC(=O)c1c(NC(=O)Cc2ccccc2)sc2c1CC(C)(C)NC2(C)C	-1%	24µM*	-7%	2%	-11%
O=C(CNCCc1ccccc1)N1CCc2ccccc2C1	0%	-6%	-17%	-6%	?
Cc1ccc(NC(=O)c2cc(-c3ccc(C)o3)nc3ccccc23)cc1	0%	?	-17%	-5%	?
COc1ccccc1N1C(=O)C(=O)N(C)C1=O	0%	-3%	-8%	.	-3%
CCOC(=O)c1c(-c2ccccc2)csc1NC(=O)c1cc(-c2ccccc2OC)on1	2%	24µM*	?	.	-13%
CCOC(=O)c1c(C)c(-c2ccccc2)n(CC(=O)NCc2ccccc2)c1C	.	.	-1%	-6%	-17%
O=C(NC1CCCCC1)C(=S)NCCc1ccccc1	3%	24µM*	?	-11%	-25%
Cc1ccc(C2=NS(=O)(=O)N(C)C(C(=O)N3CCOCC3)=C2)cc1	-6%	6%	1%	10µM*	-2%
CCOC(=O)CC(NCc1ccc(OC)c(OCC)c1)c1ccc(C)cc1 (stereo unspecified)	0%	21µM*	-11%	-14%	-15%
Cc1cccc(S(=O)(=O)C(C#N)c2nc3ccccc3nc2N2CC(C)OC(C)C2)c1 (stereo unspecified)	-6%	-24%	-3%	.	?
O=C(CSc1nnc(C2CCCCC2)n1Cc1ccccc1)NCc1ccco1	-1%	27µM*	?	0%	3%
CCN1CCN(Cc2c(O)ccc3c(C)c(-c4ccccc4)c(=O)oc23)CC1	.	.	9%	-26%	-7%
CCCc1cc(=O)[nH]c(SCc2nc(-c3ccc(OC)cc3)no2)n1	.	.	-6%	-14%	16%
Cc1ccc(-c2nc(-c3cc4cccc(OCc5cccc(F)c5)c4oc3=O)no2)cc1	.	.	-4%	-13%	30%
N#C/C(=C\c1cccs1)C(=O)NCc1ccccc1	-3%	3.4µM*	45µM*	-6%	-5%
O=C(CN1C(=O)c2ccccc2C1=O)Nc1ccc(Cl)cn1	-1%	27µM*	-1%	-8%	-8%
CCC1CCc2c(sc(NC(=O)c3cnccn3)c2C(N)=O)C1 (stereo unspecified)	-2%	3µM*	?	-7%	-5%
CCOc1cc(/C=C(\C#N)C(=O)Nc2ccccc2C(=O)O)ccc1OC(=O)c1ccc(C)cc1	-4%	19µM*	?	-17%	-23%
CCCNC(=O)CCn1c(=S)oc2ccccc21	-5%	12µM*	?	-5%	-19%
NC(=S)NNC(=S)Nc1ccccc1	-2%	?	?	-5%	-7%
CCCCOc1cccc(C(=O)Nc2ccc(S(=O)(=O)Nc3nnc(CC)s3)cc2)c1	-4%	?	-22%	-28%	-26%
SMILES	TSG101-PTAP inh	PLK1 PBD block	VDR inhibitor	GCN5L2 inh	USP1 inh
Cc1ccc(C(=O)CSc2nnc(-c3ccccc3N)n2C)cc1	-4%	-3%	-9%	-1%	-19%
C#CCSc1nc2ccccc2c(=O)n1CC=C	.	.	-16%	.	.
O=[N+]([O-])c1ccc(C(=S)N2CCN(c3ccc(F)cc3)CC2)cc1	-8%	15µM*	79µM*	-5%	-26%
C=CCNc1n[nH]c(=S)s1	.	?	.	.	-15%
CCOC(=O)c1c(C)n(C)c2ccc(OC)c(NC(=O)c3cccs3)c12	-16%	30µM*	-9%	-3%	-14%
COc1ccccc1[C@@H]1C(c2cccc(Cl)c2)=NN(c2ccccc2)[C@H]1C(=O)N1CCOC1=O	-4%	5%	2%	20µM*	-18%
CCOC(=O)C1=C(C)N=c2s/c(=C\c3ccc(C(=O)O)cc3)c(=O)n2C1c1ccc(F)cc1 (stereo unspecified)	-10%	30µM*	?	2%	-13%
COc1cc(/C=C2/SC(=S)NC2=O)ccc1OS(=O)(=O)c1ccc(C)cc1	-2%	9.5µM*	50µM*	?	?
O=C(CN1CCN(c2ccc(F)cc2)CC1)Nc1ccc2c(c1)OCCO2	0%	-6%	10%	-3%	-15%
O=C(CSc1nccn1-c1ncc(C(F)(F)F)cc1Cl)c1ccc(Br)cc1	-3%	2.4µM*	?	-3%	-7%
Cc1cccc(C)c1NC(=O)Cn1c(=O)n(CCC(=O)NCc2ccc3c(c2)OCO3)c(=O)c2sccc21	.	.	7%	-1%	-23%
CCCCN1CCCC1C(=O)Nc1c(C)cc(C)cc1C (stereo unspecified)	.	.	0%	-10%	.
O=c1c2ccccc2n(Cc2c(F)cccc2Cl)c(=O)n1CCc1ccccc1	.	.	-13%	-1%	?
CS(=O)(=O)N1CCc2cc(C(=O)Nc3cccc(F)c3)ccc21	.	.	-2%	-2%	-14%
CCOC(=O)C1=C(C)N=c2s/c(=C/c3cccc([N+](=O)[O-])c3O)c(=O)n2C1c1ccccc1 (stereo unspecified)	-7%	19µM*	?	1%	-11%
CCC(=O)N1CCc2cc(Br)cc(S(=O)(=O)CCC(=O)N(CC)Cc3ccccc3)c21	.	.	9%	-5%	3%
OCc1ccccc1N=c1ssnc1Cl	.	.	.	-27%	.
COC(=O)CCC/C=C1/SCC(NC(=O)c2ccccc2)C1=O (stereo unspecified)	-1%	?	89µM*	?	-9%
CCOc1ccc(CCNC(=O)c2cc3c(=O)n(C)c4ccccc4c3n2C)cc1OCC	.	.	-11%	-4%	-11%
Cc1ccc(-c2noc(CN(C3CCCCC3)S(=O)(=O)c3ccc(C)cc3)n2)cc1	.	.	7%	-11%	-10%
COc1ccc(-c2nc(NC(C)=O)sc2-c2ccc(OC)cc2)cc1	-1%	-3%	-6%	-1%	-10%
O=C(Nc1cccc(F)c1)N1CC[C@@]2(CCCN(C(=O)c3csnn3)C2)C1	.	.	7%	0%	.
